# USP30 inh = human USP30 deubiquitinase inhibition | purified USP30, Ub-rhodamine cleavage fluorescence | Q70CQ3 | inhibition, % at 25 µM | 47,000 tested, 5.3% active
# Target sequence (Q70CQ3 whole entry, looked up): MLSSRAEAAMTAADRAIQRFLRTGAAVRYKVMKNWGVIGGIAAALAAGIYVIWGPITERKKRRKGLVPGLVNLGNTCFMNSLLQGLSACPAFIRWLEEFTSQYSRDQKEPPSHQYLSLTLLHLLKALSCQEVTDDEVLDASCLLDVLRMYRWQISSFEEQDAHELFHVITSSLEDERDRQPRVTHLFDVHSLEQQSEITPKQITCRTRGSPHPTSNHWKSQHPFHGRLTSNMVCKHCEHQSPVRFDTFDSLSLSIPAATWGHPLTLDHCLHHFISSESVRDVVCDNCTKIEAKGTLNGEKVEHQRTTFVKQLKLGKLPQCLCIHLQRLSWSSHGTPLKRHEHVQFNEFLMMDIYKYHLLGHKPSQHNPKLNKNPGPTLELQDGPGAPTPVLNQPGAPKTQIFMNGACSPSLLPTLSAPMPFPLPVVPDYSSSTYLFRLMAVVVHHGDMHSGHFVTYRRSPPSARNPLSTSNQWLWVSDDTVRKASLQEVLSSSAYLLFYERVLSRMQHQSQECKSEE
# USP17 block = human USP17-like deubiquitinase inhibition; purified USP17, Ub-rhodamine cleavage fluorescence, 3 h; inhibition, % at 50 µM; 47,000 tested, 6.5% active; AID 1645855
# USP8 inh = blocks human USP8 ubiquitin-rhodamine cleavage | AID 1645853 | purified USP8, Ub-rhodamine cleavage fluorescence, 30 min | 47,000 tested, 4.2% active | inhibition, % at 20 µM
# The depositor's hits bear a star; · = no result given. This is a sample that favours compounds with a hit; in the whole collection about 12% have one here. Rule as the data show it: active = inhibition above about 30%; inactive = the rest.
SMILES,USP30 inh,USP17 block,USP8 inh
N#Cc1ccc(OCC(=O)NC(Cc2ccccc2)c2nc3ccccc3[nH]2)cc1 (configuration not stated),9,12,36*
O=S(=O)(c1ccc(Cl)cc1)N1CCC(c2nc(-c3cnccn3)no2)CC1,-38,-18,6
COc1cc2c(cc1OC)CN(CC(=O)Nc1cc([N+](=O)[O-])ccc1Cl)CC2,-19,-18,-120
Cc1ccc(/C=C/C(=O)Nc2ccc3c(c2)OCCO3)cc1,-13,-8,-30
O=C1COc2nc3cc4c(cc3cc2CN1C1CCCC1)OCO4,23,10,16
CCOc1ccc2c(c1)c(=O)c(C(=O)c1ccc(F)cc1)cn2CC(=O)Nc1ccc(F)cc1,·,41*,72*
CCCCCC(O)/C=C/C(O)C(O)CCCCCCCC(=O)O (configuration not stated),-14,-5,-3
c1ccc(-c2nc3sc4c(NCc5ccccn5)ncnc4c3c3c2CCC3)cc1,-37,-3,5
COc1ccc(CN(C(=O)CN2C(=O)c3ccccc3S2(=O)=O)C(C(=O)NCC2CCCO2)c2ccccc2F)cc1 (configuration not stated),-13,-27,-1
Nc1c(S(=O)(=O)c2ccccc2)c2nc3ccccc3nc2n1CCNC(=O)C1CC1,8,14,14
O=c1c2cnc(N3CCN(c4ccc(F)cc4)CC3)nc2ccn1Cc1cccnc1,0,7,-3
O=C(NCc1noc(C2CCCCC2)n1)C1CCCC1,-8,-13,-1
Cc1cc(=O)[nH]c(SCC(=O)Nc2ccc(Br)cn2)n1,-12,-7,-26
Cc1ccc(C(=O)NCc2ccc(C(=O)Nc3ccccc3C)o2)cc1,1,-6,-6
Cc1c(CC(=O)N2CCN(c3ccccn3)CC2)c(=O)oc2cc(O)ccc12,4,-5,-11
COc1ccc(-c2c(C(=O)O)sc3c2NC(=O)CC3c2cccc(F)c2F)cc1 (configuration not stated),-7,-5,-5
Cc1ccc(-c2c(C(=O)NCc3ccccc3F)oc(=O)c3ccccc23)cc1,20,9,5
COc1ccccc1CNC(=O)CCCCn1c(=O)c2ccccc2n(Cc2ccccc2C#N)c1=O,27,65*,0
COc1ccc(C(=O)N2CCN(c3nc(C)cc(N4CCCCC4)n3)CC2)cc1OC,8,·,-2
CCOc1ccccc1NC1c2ccccc2C(=O)N1c1cccnc1 (configuration not stated),-8,43*,71*
O=C(Nc1ccc(Cl)cc1)C1CCCN(c2ncccn2)C1 (configuration not stated),15,10,33*
O=c1oc2c3c(c(Cl)cc2c2c1CCCC2)OCN(CCc1ccc(F)cc1)C3,4,43*,41*
CCCn1c(=O)c2sccc2n2c(CCC(=O)NCCC3=CCCCC3)nnc12,2,5,14
CCOC(=O)CSc1cc(CS(=O)c2ccc(Cl)cc2)nc(-c2ccccc2)n1 (configuration not stated),41*,27,12
CCCn1c2ccccc2n2cc(-c3ccc(-c4ccccc4)cc3)nc12,2,34*,81*
SMILES,USP30 inh,USP17 block,USP8 inh
CCOc1ccc(NC(=O)CC2N=C(N3CCN(c4ccccc4F)CC3)NC2=O)cc1 (configuration not stated),35*,13,3
CCCc1cc(=O)n2[nH]c(COc3ccccc3)c(-c3ccccc3)c2n1,55*,40*,-142
O=C(CCCCCn1c(=O)[nH]c2ccccc2c1=O)NCCc1ccc(Cl)cc1,22,16,48*
COc1ccccc1NC(=O)c1oc2ccccc2c1NC(=O)c1ccccc1C,19,28,13
COc1ccc2c(c1)OC[C@@H](C)N(S(=O)(=O)c1ccc(NC(C)=O)cc1)[C@@H]2C,-3,3,-1
O=C(CSc1ccc(-c2ccncc2)nn1)Nc1ccc(Cl)cc1,23,32*,4
Cc1cccc(NC(=O)Cn2cccc(S(=O)(=O)N3CCCCCC3)c2=O)c1C,-6,-130,-8
CCOC(=O)c1c(-c2ccc(C)o2)csc1NC(=O)COC(=O)c1cc(=O)[nH]c2ccccc12,·,37*,-2
Cc1ccc(CNC(=O)Cn2cnc(S(=O)(=O)N3CCC(C)CC3)c2)cc1,0,-2,0
Cc1cc(C)cc(C(=O)N2CCCN(C)c3nc4ccccc4nc32)c1,-84,-12,-5
COc1ccc(C(=O)CN2C(=O)c3ccccc3OC(c3ccccc3)C2=O)cc1F (configuration not stated),-28,-12,0
O=C(c1cc(-c2ccc(Cl)cc2)n[nH]1)N1CCN(c2ccc(F)cc2)CC1,6,3,-5
NS(=O)(=O)c1ccc(CCNC(=O)C(=O)c2c[nH]c3ccccc23)cc1,15,10,17

# Source: PubChem (Buhrlage Lab, Dana-Farber Cancer Institute and Novartis Institutes for BioMedical Research (Cambridge, Mass))
